Consider 36 molecules from PubChem BioAssay.

By inhibition is commonly meant the drop in the measured response relative to a control, in per cent.

A number with no mark means an inactive call. Active and inactive are the calls of the source. Rule as the data show it, unless noted: active = inhibition above about 36%; inactive = the rest.

For assay [1], the system named is transactivating tegument protein VP16 (Human herpesvirus 1). The experiment in a line: compounds suppressing VP16-driven luciferase signal – cell-based, luminescence, single concentration, counter-screen for SRC2 inhibitor project (AID 652007). Conditions: cell-based VP16 transactivation luciferase reporter, at 8.9 µM, hits give high values. In general terms: Counterscreens check selectivity or assay interference.

In assay [2] the target is Nuclear receptor coactivator 2 (Homo sapiens) (UniProt Q15596). Description: inhibition of GAL4-SRC2 driven luciferase expression – cell-based, luminescence, HEK293, triplicate, confirmation (AID 652008;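 active = mean inhibition above 46.5%, the solvent-only control mean plus 3 SD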;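 also: 0% = DMSO-treated cells and 100% = Gossypol at 36 µM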). Conditions: HEK293 GAL4-SRC2 luciferase reporter, at 8.9 µM, hits give high values. Background: A reporter such as luciferase makes a cellular process visible.
Sequence of Nuclear receptor coactivator 2 (Homo sapiens) (Q15596 whole entry, looked up, the tested form may be a part): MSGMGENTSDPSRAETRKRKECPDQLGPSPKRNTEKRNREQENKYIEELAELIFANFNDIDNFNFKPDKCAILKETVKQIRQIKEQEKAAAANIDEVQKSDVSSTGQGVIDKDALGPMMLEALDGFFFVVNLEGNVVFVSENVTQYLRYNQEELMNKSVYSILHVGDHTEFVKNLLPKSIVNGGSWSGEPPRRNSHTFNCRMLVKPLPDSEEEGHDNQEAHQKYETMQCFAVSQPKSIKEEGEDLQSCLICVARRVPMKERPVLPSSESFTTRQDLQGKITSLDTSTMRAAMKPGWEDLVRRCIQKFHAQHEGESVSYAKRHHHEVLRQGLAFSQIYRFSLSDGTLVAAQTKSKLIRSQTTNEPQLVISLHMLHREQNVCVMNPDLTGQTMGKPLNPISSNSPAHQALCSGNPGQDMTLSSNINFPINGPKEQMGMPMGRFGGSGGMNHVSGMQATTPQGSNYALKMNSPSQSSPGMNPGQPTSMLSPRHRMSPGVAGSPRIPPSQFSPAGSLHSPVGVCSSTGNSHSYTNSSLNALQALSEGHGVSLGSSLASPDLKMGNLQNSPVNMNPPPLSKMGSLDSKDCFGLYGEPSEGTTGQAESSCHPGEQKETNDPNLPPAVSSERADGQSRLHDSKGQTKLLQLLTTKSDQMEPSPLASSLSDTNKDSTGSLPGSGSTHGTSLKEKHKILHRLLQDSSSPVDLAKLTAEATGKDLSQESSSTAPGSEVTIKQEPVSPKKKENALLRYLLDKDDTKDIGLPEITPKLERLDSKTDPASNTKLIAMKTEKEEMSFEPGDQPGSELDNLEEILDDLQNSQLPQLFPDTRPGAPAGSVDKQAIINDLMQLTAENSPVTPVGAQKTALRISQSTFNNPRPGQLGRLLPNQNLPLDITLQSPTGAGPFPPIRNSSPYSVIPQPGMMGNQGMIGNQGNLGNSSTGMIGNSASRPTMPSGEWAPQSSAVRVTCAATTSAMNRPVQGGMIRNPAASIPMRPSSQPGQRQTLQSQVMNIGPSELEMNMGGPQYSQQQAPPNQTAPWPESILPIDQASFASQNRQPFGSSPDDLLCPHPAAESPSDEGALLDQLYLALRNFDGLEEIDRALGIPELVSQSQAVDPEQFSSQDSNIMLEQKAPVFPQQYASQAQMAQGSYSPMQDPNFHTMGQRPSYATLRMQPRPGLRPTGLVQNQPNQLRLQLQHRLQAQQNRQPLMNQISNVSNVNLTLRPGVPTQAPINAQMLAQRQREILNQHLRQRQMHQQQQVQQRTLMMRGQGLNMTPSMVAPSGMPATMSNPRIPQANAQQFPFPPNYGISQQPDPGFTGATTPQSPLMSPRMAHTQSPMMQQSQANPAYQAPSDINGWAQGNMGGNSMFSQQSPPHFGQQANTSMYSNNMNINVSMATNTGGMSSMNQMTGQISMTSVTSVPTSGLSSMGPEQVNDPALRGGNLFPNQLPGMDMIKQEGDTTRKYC

As for `CCC1CCCCN1S(=O)(=O)c1ccc(NC(=O)c2nc(S(C)(=O)=O)ncc2Cl)cc1` (configuration not stated), the inhibition in assay [1] is 96.7% (active); in assay [2], 72.7% (active).

`C=CC[C@]12CC=CC(=O)[C@@]1(O)O[C@H](c1ccc(OC)c(OC)c1)[C@H]2C`: the inhibition was 22.7% in assay [1] and 32% in assay [2].

As for `Cc1c(CCC(=O)N[C@@H](CC(C)C)C(=O)O)c(=O)oc2cc3oc4c(c3cc12)CCCC4`, the inhibition in assay [1] was 37.5% (active); in assay [2], 69.8% (active).

On to `O=C(O)C1(Nc2ccc(Br)cc2)CCCC1`, for which the inhibition in assay [1] was -19.4%; in assay [2], -11.7%.

`CCOc1cc(/C=C2/NC(=O)N(Cc3ccccc3F)C2=O)ccc1O`: the inhibition was 4.78% in assay [1] and 30.1% in assay [2].

On to `CC(C)(C)C(=O)Nc1nnc(CSCc2ccccc2F)s1`, for which the figures for the inhibition in assay [1] and in assay [2] were -20.9% and 9.89%, respectively.

`COc1ccc(/C=C2\SC(=S)N(CCCC(=O)Nc3ccc(O)cc3)C2=O)cc1`: the inhibition in assay [1] was 52.4% (active); in assay [2], 35.3%.

Regarding `NNC(=O)COc1ccc(C(F)(F)F)cc1`, the inhibition in assay [1] was -3.76%; in assay [2], 4.91%.

For the molecule `CC(=O)Nc1ccc(Nc2cc(C)nc3c(-c4ccccc4)cnn23)cc1`, the inhibition in assay [1] is -21.3%; in assay [2], 35.7%.

For `CCOC(=O)C1=CCN(S(=O)(=O)c2ccccc2C)C1c1ccc(Cl)c(Cl)c1` (configuration not stated), the inhibition was -18.3% in assay [1] and -14% in assay [2].

As to `Nc1ncc([N+](=O)[O-])c(Oc2ccccc2F)n1`, the values for the inhibition in assay [1] and in assay [2] were -7% and -16.8%, respectively.

In the case of `Cc1cnc(NC(=O)COc2ccccc2Cl)s1`, the inhibition in assay [1] is -10.5%; in assay [2], 18.8%.

Take `CCn1nc(NC(=O)C(C)C)c2cc3cccc(C)c3nc21`: the inhibition was 3.87% in assay [1] and 15.9% in assay [2].

As for `N#Cc1ccccc1COc1ccc(/C=C/C(=O)O)cc1`, the inhibition in assay [1] is 57.9% (active); in assay [2], 76.8% (active).

For `COc1cc(NC(=O)CSc2nnc3c(C)cc4cc(C)cc(C)c4n23)c(C(=O)O)cc1OC`, the inhibition in assay [1] was -9.86%; in assay [2] it was -11.4%.

As to `Cc1nn(C)c(Cl)c1NC(=O)OCc1ccc(Cl)cc1Cl`, the inhibition in assay [1] was 10.8%; in assay [2], 16.2%.

As to `CCOc1ccc(-c2cc(CCCC(=O)NCc3ccco3)no2)cc1`, the inhibition in assay [1] was 16.9%; in assay [2] it was 37.5%.

Consider `CCCC(O)(CCC)C(=O)NN(C(=O)CCl)c1ccccc1`, for which the inhibition in assay [1] is 8.55%; in assay [2] it was 30.1%.

Regarding `Cc1cc2c(cc1C)C(=O)NC(C)(C)C2`, the inhibition in assay [1] was 2.03%; in assay [2] it was 28.2%.

On to `Cc1nc([N+](=O)[O-])c(Sc2nc3ccc([N+](=O)[O-])cc3[nH]2)n1Cc1ccccc1`, for which the inhibition was -6.71% in assay [1] and 46.7% (active) in assay [2].

In the case of `Cn1nnnc1Sc1ncnc2scc(-c3cccc(F)c3)c12`, the inhibition in assay [1] was 7.55%; in assay [2] it was 38.1%.

`COc1ccc(NC(=O)COc2coc(CN3CCN(c4ccccc4)CC3)cc2=O)cc1`: the inhibition was -6.47% in assay [1] and -1.96% in assay [2].

Regarding `CN1/C(=C/C=C/c2n(C)c3cc([N+](=O)[O-])c([N+](=O)[O-])cc3[n+]2C)C(C)(C)c2ccccc21`, the values for the inhibition in assay [1] and in assay [2] were 3.99% and -3.59%, respectively.

In the case of `COc1cccc(N2CCN(c3ncnc4c3[nH]c3ccccc34)CC2C)c1` (configuration not stated), the inhibition was 63.8% (active) in assay [1] and 12.8% in assay [2].

On to `O=C(NCc1ccc(Cl)c(Cl)c1)c1cc(C2CCCCN2C(=O)CCc2ccccc2)on1` (configuration not stated), for which the values for the inhibition in assay [1] and in assay [2] were -6.3% and 12.6%, respectively.

Turning to `CCCCN(CCCNC(=S)NCCCc1cnc[nH]1)c1ccc(Br)cn1`, the inhibition in assay [1] was -7.99%; in assay [2], 39.1%.

Turning to `CC(C)COc1ccc(C/C(N)=N/n2cnnc2)cc1`, the inhibition was 22.1% in assay [1] and 40.3% in assay [2].

Consider `O=C1N[C@@H](Cc2ccccc2)C(=O)N2[C@H]1CSCCS2(=O)=O`, for which the inhibition in assay [1] was -5.16%; in assay [2], -25.1%.

With `C=C1C(=O)O[C@@H]2C[C@@H](C)[C@@H]3C=CC(=O)[C@@]3(C)[C@@H](OC(C)=O)[C@H]12`, the inhibition in assay [1] is 96% (active); in assay [2], 91% (active).

In the case of `O=S(=O)(c1ccc(NC(=S)NCc2ccncc2)cc1)N1CCCCC1`, the inhibition in assay [1] is 15.6%; in assay [2], 0.63%.

With `CNC(=O)c1nnsc1S(=O)(=O)c1ccc(Cl)cc1`, the inhibition in assay [1] and in assay [2] was 49.1% (active) in each case.

Regarding `CCCC(CCC)C(=O)Nc1ccc2c(c1)N(C(=O)CN1CCN(C)CC1)c1ccccc1CC2`, the inhibition in assay [1] was -0.11%; in assay [2] it was -4.28%.

Turning to `CCOC(=O)C1CCN(S(=O)(=O)c2ccc(NC(=O)OC)cc2)CC1`, the inhibition is -1.65% in assay [1] and -1.21% in assay [2].

For the molecule `Fc1ccc(CNC2CCN(Cc3ccccc3)CC2)cc1`, the inhibition is 7.5% in assay [1] and -3.44% in assay [2].

On to `CCC/C(C#Cc1cc(OC)cc(OC)c1)=C1/c2ccccc2C(=O)N1c1ccccc1`, for which the inhibition in assay [1] was 3.37%; in assay [2], -4.64%.

As for `COc1ccc(C(=O)c2[nH]c(N)c(C(=O)NCCc3c[nH]c4ccccc34)c2-c2ccc(OC)c(OC)c2)cc1`, the inhibition in assay [1] is -9.46%; in assay [2] it was -4.51%.
